Many of the other results were omitted from the sample, so hits are more common in it than they were.
ALOX12 inh = ALOX12 (human) lipoxygenase inhibition | P18054 | purified 12hLO, xylenol orange hydroperoxide absorbance | Potency, µM (titrated, usually from 108 µM), inactives show top-dose activity change, negative = inhibition, actives largely listed as inhibitors | hit rate 1.1% among 580,000; note: potency is the fitted concentration of half-maximal effect
Target sequence (P18054 whole entry, looked up): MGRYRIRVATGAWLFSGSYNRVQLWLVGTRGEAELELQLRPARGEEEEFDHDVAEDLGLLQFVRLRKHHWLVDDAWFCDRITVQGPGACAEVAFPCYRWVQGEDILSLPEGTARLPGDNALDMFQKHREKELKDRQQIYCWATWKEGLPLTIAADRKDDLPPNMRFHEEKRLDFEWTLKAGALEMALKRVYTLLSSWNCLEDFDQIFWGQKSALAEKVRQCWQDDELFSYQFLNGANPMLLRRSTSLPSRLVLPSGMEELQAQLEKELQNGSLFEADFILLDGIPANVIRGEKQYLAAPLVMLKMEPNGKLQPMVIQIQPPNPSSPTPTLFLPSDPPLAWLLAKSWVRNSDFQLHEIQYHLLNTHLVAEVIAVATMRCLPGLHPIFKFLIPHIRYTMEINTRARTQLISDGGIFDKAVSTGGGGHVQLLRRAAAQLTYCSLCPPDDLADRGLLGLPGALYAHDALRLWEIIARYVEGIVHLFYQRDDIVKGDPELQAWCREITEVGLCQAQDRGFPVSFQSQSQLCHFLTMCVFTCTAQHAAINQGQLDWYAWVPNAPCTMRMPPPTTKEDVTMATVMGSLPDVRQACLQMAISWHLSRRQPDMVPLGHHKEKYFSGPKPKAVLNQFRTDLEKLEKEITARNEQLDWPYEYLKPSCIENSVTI
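Hydroperoxide product was detected by ferrous iron/xylenol orange as the 573 to 405 nm absorbance ratio. Arachidonic acid at 40 uM (final) was turned over for 30 min at room temperature by 150 nM human 12hLO, pH 7.0 Hepes buffer, after 15 min compound preincubation.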
HT1080 IDH1KD tx = HT-1080 IDH1 knockdown cell toxicity (counter line). hit rate 2% among 360,000. Potency, µM (highest dose often 46.1 µM), for inactives: at the top dose activity, negative = toxicity, hits mostly cytotoxic. HT-1080 IDH1 knockdown viability, ATP luminescence, 48 h;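 note: potency is the fitted concentration of half-maximal effect; 0% = DMSO wells and -100% = cell-free medium wells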
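CellTiter-Glo luminescence after 48 h compound exposure at 37 degrees C of IDH1-knockdown HT-1080 cells in 5% FBS RPMI. %Activity scaled between DMSO wells and cell-free media wells, with curves fitted and assigned curve classes.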
TDP1 cell noCPT = qHTS for Inhibitors of human tyrosyl-DNA phosphodiesterase 1 (TDP1): qHTS in cells in absence of CPT. Potency, µM (highest dose often 46.2 µM), without a hit: top-dose activity change, negative = growth inhibition, most hits filed as inhibitors. AID 686978, 2013. DT40 Tdp1-/- hTDP1 cells, no CPT, ATP luminescence, 48 h. hit rate 15% among 420,000; note: potency is the fitted concentration of half-maximal effect; nearly all actives have a fitted effect of over 55% in size
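Stably hTDP1-transfected Tdp1-null chicken DT40 cells were treated with library compounds minus camptothecin and grown for at least 48 hr at 37 °C, after which cellular ATP was quantified by luminescence.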
TDP1 cell CPT = growth inhibition of DT40 Tdp1-/-;hTDP1 cells with camptothecin (screen for TDP1 inhibitors). AID 686979. Potency, µM (doses to about 46.2 µM), for inactives: at the top dose activity change, negative = growth inhibition, most hits filed as inhibitors. chicken DT40 Tdp1-/-;hTDP1 cells + 20 nM CPT, ATP luminescence, 48 h. hit rate 12% among 420,000; note: potency is the fitted concentration of half-maximal effect; nearly all actives have a fitted effect of over 55% in size
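Chicken DT40 Tdp1-/- cells stably complemented with human TDP1 were seeded at 400 cells/well in medium containing 20 nM camptothecin, exposed to pin-transferred compounds, and grown at 37 °C for at least 48 hr. Viability was read as ATP luminescence.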
IL1B secr inh = inhibitors of inflammasome signaling (IL-1 beta secretion) | THP-1 LPS/ATP IL-1B secretion, AlphaLISA, 16 h; stronger effect = lower value | hit rate 4.7% among 360,000 | activity change, % at 57.5 µM | AID 743279; in the data active = activity change below about -50%; inconclusive = mostly about -30% to -49%
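Secreted IL-1B measured by AlphaLISA bead assay after 16 h compound exposure of THP-1 cells; compounds (final up to 57.5 uM) added 1 h before LPS (250 ng/mL) and ATP (1.25 mM) stimulation; lower signal means less secretion.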
HT1080-NT tox = kills 2HG-producing HT-1080-NT fibrosarcoma cells | HT-1080-NT fibrosarcoma viability, CellTiter-Glo ATP luminescence, 48 h | Potency, µM (series often up to 46.1 µM), inactives show top-dose activity, negative = less viability, most hits filed as cytotoxic | hit rate 1.6% among 360,000 | AID 686970;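 note: NT is the 2HG producing partner of a matched IDH1 knockdown line; potency is the fitted concentration of half-maximal effect; 0% = DMSO-treated cells and -100% = media-only wells without cells; nearly all actives have a fitted effect of over 55% in size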
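HT-1080-NT; 750 cells/well; 5% FBS RPMI; 48 h compound, 37 degrees C; CellTiter-Glo luminescence; curve fitting and curve-class assignment.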
Starred values were filed as active, the others as inactive; ? = inconclusive; nt = not tested or not shown; [ ] = remark or other dose. Unless noted, calls come from the whole dose curve; as a rule, active = well fitted curve in the direction sought with a large enough effect; inconclusive = small, poorly fitted or top-dose-only effect, or another doubt; inactive = no such curve, though single readings can be large; an effect the other way counts as inactive or inconclusive. Unless noted, % is set by controls: 0 for no effect and ±100 for the full control effect.

SMILES	ALOX12 inh	HT1080 IDH1KD tx	TDP1 cell noCPT	TDP1 cell CPT	IL1B secr inh	HT1080-NT tox
O=C(COC(=O)c1ccccn1)Nc1nc(-c2cccc([N+](=O)[O-])c2)cs1	2%	7%	18µM*	?	-30	-2%
O=c1ncn(Cc2ccccc2)c2ccc(NCCOc3ccccc3)nc12	21%[176 µM]	nt	nt	nt	nt	nt
CCN1C(=O)/C(=C/c2nc3ccccc3c(=O)n2-c2ccccc2)c2ccccc21	10%	-6%	18µM*	21µM*	nt	-12%
COC(=O)c1ccc(NC(=O)CC2C(=O)N(c3ccccc3)C(=O)N2C2CCCC2)cc1 (centres undefined)	?	nt	16µM*	?	nt	nt
Cc1ncoc1C(=O)N1CCCC(C(=O)c2ccc(-c3ccccc3)c(F)c2)C1 (centres undefined)	-15%	-3%	?	?	-9	-12%
CC1=NS(=O)(=O)N(Cc2ccc(F)cc2F)C=C1C(=O)O	2%	nt	nt	nt	nt	nt
O=C(NCc1ccccc1)[C@@H]1C[C@H]1[C@@H](NP(=O)(c1ccccc1)c1ccccc1)c1ccccc1	-12%	-2%	?	-27%	0	?
COc1ccc2cc(C(=O)Nc3cc(C)ccn3)c(C)nc2c1	3%	nt	nt	nt	nt	nt
Cc1cccc(NC(=O)c2ccc(OCc3c(C)noc3C)cc2)n1	19%	-9%	13µM*	?	53	-3%
O=C(O)C1(c2ccc(Cl)cc2)CCCCC1	-2%	nt	nt	nt	nt	nt
Cc1nn(-c2ccccc2)c(C)c1S(=O)(=O)N[C@@H]1[C@@H](N)[C@H]2CCO[C@H]21	46%	nt	nt	nt	nt	nt
C#Cc1cccc(Nc2nc(NC(C)C)nc3ccsc23)c1	?	21µM*	21µM*	?	-24	?
O=C(C1=C[C@@H](c2coc3ccccc3c2=O)C[C@@H](OCc2ccc(CO)cc2)O1)N1CCCCCCC1	nt	7%	?	12µM*	-19	10%
COc1ccc(C(=O)C(OC(=O)c2ccccc2)c2ccccc2)cc1 (centres undefined)	-19%	4%	?	-16%	0	8%
CCOC(=O)c1cnc2ccc(Br)cc2c1Nc1cccc([N+](=O)[O-])c1	-1%	nt	nt	nt	nt	nt
Cc1ccc(C2=CC(=O)CC(C)(C)C2)cc1	-15%	2%	0%	-12%	12	-6%
COc1cccc(NC(=O)Cn2cc(S(=O)(=O)Cc3ccccc3F)c3ccccc32)c1	?	nt	18µM*	16µM*	nt	nt
O=C(c1ccc(NS(=O)(=O)c2ccc(F)cc2)cc1)N1CCCCC1	?	-4%	?	-29%	-13	-5%
O=C(C[C@H]1NC(=O)c2ccccc2NC1=O)Nc1ncn[nH]1	33%	nt	nt	nt	nt	nt
Cc1ccc(C(C)C)c(OCC(=O)Nc2sc3c(c2C#N)CC(C)(C)NC3(C)C)c1	nt	-16%	21µM*	?	-12	-15%
Cc1ccccc1-c1nc2cc(NC(=O)/C=C/c3ccco3)ccc2o1	25µM*	nt	nt	nt	nt	nt
CCOc1ccccc1NC(=O)CCSc1nc2n[nH]c(C)c2c(=N)n1-c1ccccc1Cl	15%	?	?	?	45	?
COc1cccc(-c2nnc3sc(-c4ccccc4)nn23)c1	-29%	-11%	23µM*	?	-24	-2%
O=C(CCc1ccccc1)N1CCC2(CC1)NC(=O)N(c1ccccc1)N2	2.2µM*	nt	nt	nt	nt	nt
O=C(CCc1nc2ccccc2c(=O)[nH]1)Nc1ccc(Cl)c(Cl)c1	?	?	?	-23%	0	-14%
SMILES	ALOX12 inh	HT1080 IDH1KD tx	TDP1 cell noCPT	TDP1 cell CPT	IL1B secr inh	HT1080-NT tox
CC(=O)c1ccccc1-c1ccc2c(c1)CC(CNC(=O)c1ccnc(Cl)c1)O2 (centres undefined)	-5%	nt	21µM*	23µM*	nt	nt
CCc1[nH]nc2c1C(c1cccnc1)C(C#N)=C(N)O2 (centres undefined)	28%	-2%	-12%	1%	-27	-2%
COc1ccc(C2=Nc3ccc(C)cc3NC(c3ccc(Cl)cc3)=N2)cc1	-25%	nt	?	?	nt	nt
CCNC(=O)N1CCc2nc(OCCOC)ccc2C1	53%	nt	nt	nt	nt	nt
NC(N)=N/N=C(\N=Nc1ccccc1)c1ccc(Cl)cc1	?	-9%	13µM*	13µM*	-113*	?
O=[S+]([O-])(c1cccnc1)c1nnn2c1nc(NCc1ccc(F)cc1)c1ccccc12	8%[6.33 µM]	nt	nt	nt	nt	nt
Nc1ccc2c(c1)[nH]c(=O)c1ccccc12	0%	?	?	?	-75*	-2%
COc1ccc(-n2c(C)nc3c(cnn3-c3ccc(C)c(C)c3)c2=O)cc1Cl	0%	nt	?	?	nt	nt
Cc1ccc(Nc2cc(C(=O)NC3CCC(C)CC3)c3ccccc3n2)cc1C (centres undefined)	2%	nt	nt	nt	nt	nt
C#Cc1cccc(Nc2ncnc3cc(OCCOC)c(OCCOC)cc23)c1	-19%[22.9 µM]	nt	13µM*	?	nt	nt
Cc1ccccc1NC(=O)CSc1nnc(C(C)N2C(=O)COc3ccccc32)n1C (centres undefined)	-24%	nt	nt	nt	nt	nt
COc1ccc(C(=O)N/N=C/c2ccc(OC)c(OS(=O)(=O)c3ccccc3)c2)cc1	-1%	?	16µM*	-60%	0	2%
O=C(N/N=C/c1ccc(-c2ccccc2)cc1)C1CC1	-29%	nt	nt	nt	nt	nt
CC(=O)c1ccc(N2CCN(C(=O)Cc3ccccc3)CC2)c(F)c1	0%	1%	?	?	30	0%
Cc1ccc2c(c1)-c1onc(C(=O)N3CCN(c4cccc(C)c4C)CC3)c1CO2	0%	nt	nt	nt	nt	nt
CCOc1ccccc1CNC(=O)c1ccccc1NC(=O)C1=CSCCO1	3%	-3%	26µM*	?	-9	-25%
CNC(=S)N1CCC(c2nc3ccccc3s2)CC1	-4%	2%	?	?	-3	2%
CC12CC3CC(C)(C1)CC(C(=O)NC(=S)N1CCCCC1)(C3)C2	25µM*	10%[9.24 µM]	?	?	-26	?

Source: PubChem
